Most compounds without a hit are left out; they make up all but 2.7% or so of the library.
SENP7 inh – SENP7 protease inhibitors, primary screen, biochemical, luminescence, uHTS; recombinant SENP7, Z-RLRGG-aminoluciferin luminescence, 40 min; inhibition, % at 5 µM; actives 1.5% (n = 330,000);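 active = inhibition above about 50% at the single test dose, limit read from the data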;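 also: plate controls were DMSO with enzyme for no effect and no enzyme buffer wells for full effect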
SENP8 block-1 – human SENP8 protease inhibitors, primary screen, biochemical, fluorescence, Nedd8 protein substrate, uHTS. recombinant SENP8. inhibition, % at 20 µM. actives 0.64% (n = 360,000); in the data active = inhibition mostly above about 40%, no sharp cut-off; inactive = mostly below about 27%
SENP6 block – SENP6 protease inhibitors, primary screen, biochemical, luminescence, uHTS; Sentrin-specific protease 6 (Homo sapiens), Q9GZR1; Recombinant SENP6 catalytic domain, aminoluciferin luminescence; inhibition, % at 10 µM; actives 1.8% (n = 330,000);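 active = inhibition above about 50% at the single tested dose, limit read from the data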;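 also: plate controls were DMSO wells with enzyme for no effect and DMSO wells lacking enzyme for full effect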
Target sequence (Q9GZR1 628-1112 limits assumed): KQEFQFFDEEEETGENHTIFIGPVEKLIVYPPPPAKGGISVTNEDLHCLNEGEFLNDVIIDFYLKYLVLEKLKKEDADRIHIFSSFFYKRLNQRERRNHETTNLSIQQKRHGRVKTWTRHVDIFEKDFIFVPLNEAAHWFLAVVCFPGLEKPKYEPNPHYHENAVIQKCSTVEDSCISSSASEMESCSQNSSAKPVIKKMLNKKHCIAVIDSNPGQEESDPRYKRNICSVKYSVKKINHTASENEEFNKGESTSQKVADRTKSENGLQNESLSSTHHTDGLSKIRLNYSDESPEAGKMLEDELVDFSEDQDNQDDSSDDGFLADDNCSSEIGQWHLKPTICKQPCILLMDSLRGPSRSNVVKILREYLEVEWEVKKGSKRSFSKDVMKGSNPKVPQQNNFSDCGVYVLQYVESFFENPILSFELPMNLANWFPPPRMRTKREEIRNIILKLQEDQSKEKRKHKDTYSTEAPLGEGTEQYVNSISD
HSP90 refold inh – HSP90 inhibitors, primary screen, cell lysate, luminescence; AID 1789, 2009; actives 0.91% (n = 290,000); inhibition, % at 5.6 µM; Rabbit reticulocyte lysate, luciferase refolding luminescence, 3 h;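 active = inhibition above the screen-wide mean plus 3 SD, computed separately per campaign, cut at about 16% in these data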;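 also: 0% = DMSO wells and 100% = 60 µM geldanamycin wells; inhibitors lower the luminescence because luciferase stays unfolded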
SENP8 block-2 – SENP8 protease inhibitors, primary screen, biochemical, luminescence; Sentrin-specific protease 8 (Homo sapiens), Q96LD8; purified SENP8, Z-RLRGG-aminoluciferin cleavage; inhibition, % at 10 µM; actives 1.2% (n = 330,000); AID 2540, 2010; in the data active = inhibition above about 50%
SENP8 confirm – SENP8 protease inhibitors, retest, confirmation, biochemical, luminescence, single concentration | actives 40% (n = 6,200) | shares compounds with SENP7 inh | inhibition, % at 12.5 µM | Recombinant SENP8, Z-RLRGG-aminoluciferin luminescence, 60 min;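 active = mean inhibition across replicates above about 50%, limit read from the data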
SENP6 confirm – SENP6 protease inhibitors, confirmation, biochemical, luminescence, single concentration; recombinant SENP6, Z-RLRGG-aminoluciferin luminescence; inhibition, % at 12.5 µM; shares compounds with SENP7 inh; actives 58% (n = 6,200)
SENP7 confirm – SENP7 protease inhibitors, retest, confirmation, biochemical, luminescence, single concentration; shares compounds with SENP7 inh; recombinant SENP7, Z-RLRGG-aminoluciferin luminescence, 40 min; inhibition, % at 12.5 µM; actives 69% (n = 6,200); AID 488917, 2010
Casp3 select – caspase-3 protease inhibitors, confirmation, selectivity assay for SENP inhibitor project, biochemical, single concentration; actives 60% (n = 6,200); purified caspase-3, Z-DEVD-aminoluciferin luminescence, 60 min; inhibition, % at 12.5 µM; shares compounds with SENP7 inh;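 active = mean inhibition above about 50%, limit read from the data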;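 also: plate controls were enzyme with DMSO for no effect and wells without caspase-3 for full effect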
Luc interf – interferes with luciferase luminescence in SENP counter-screen | shares compounds with SENP7 inh | Pre-incubated SENP8/Z-RLRGG-aminoluciferin, luciferase luminescence interference | inhibition, % at 12.5 µM | actives 39% (n = 6,200);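 active = mean inhibition above about 50% when retested at one dose, limit read from the data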;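 also: plate controls were DMSO wells with completed reaction for no effect and substrate without enzyme for full effect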
The depositor's hits bear a star; i = inactive; . = no result shown.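 The calls were made as follows, unless noted: active = mean inhibition above about 50% in the one-dose retest (limit read from the data); inactive = the rest.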

SMILES	SENP7 inh	SENP8 block-1	SENP6 block	HSP90 refold inh	SENP8 block-2	SENP8 confirm	SENP6 confirm	SENP7 confirm	Casp3 select	Luc interf
COc1ccc(NC(=O)c2ccc(C(=O)c3ccccc3)o2)cc1	-9	29	-24	-4	-10	.	.	.	.	.
N/C(=N\OC(=O)c1ccc(F)cc1)c1nonc1N	98*	26	96*	1	94*	98*	98*	102*	98*	87*
CC(C)=CC(=O)Nc1ccc(Br)cc1	54*	-4	47	1	16	49	48	83*	61*	60*
O=C(O)c1ccc(-c2nc3scc(-c4ccccc4)c3c(=O)[nH]2)cc1	25	-405	61*	2	32	38	30	62*	23	18
O=[N+]([O-])c1ccc(N2CCN(S(=O)(=O)c3ccc(Cl)cc3)CC2)cc1NCc1cccnc1	11	39	0	1	6	.	.	.	.	.
Cc1ccccc1-n1nc2c(c1NC(=O)c1cccs1)CS(=O)(=O)C2	0	9	18	1	7	.	.	.	.	.
Oc1c(Cl)cc(Cl)cc1C=Nc1cc(C(F)(F)F)ccc1N1CCc2ccccc2C1	99*	-112	15	14	96*	94*	96*	102*	95*	62*
Cc1cc(O)ccc1Nc1nc(-c2cccs2)cs1	-3	6	70*	7	70*	-8	95*	100*	78*	94*
COc1ccc2oc(-c3ccccc3)c(C(=O)N3CCOCC3)c2c1	4	i	-9	3	-4	.	.	.	.	.
Cc1cc(C(=O)Nn2cnnc2)ccc1[N+](=O)[O-]	78*	17	81*	3	72*	69*	65*	92*	93*	76*
Cc1cc(-c2nc3ccccc3[nH]2)ccc1N	91*	-392	50*	6	70*	87*	86*	99*	93*	87*
O=C(Nc1ccc(-c2ccccc2)cc1)c1ccccc1	0	-64	10	-3	1	.	.	.	.	.
CCOc1ccc(NC(=O)c2ccncc2)cc1	-3	16	60*	1	-10	3	-2	10	16	6
COc1ccc(S(=O)(=O)N2CCC(C(=O)NC3CC3)CC2)cc1	-14	3	-6	4	-7	.	.	.	.	.
O=c1oc2c(CN3CCCCC3)c(O)ccc2cc1-c1nc2ccccc2[nH]1	.	-250	.	.	.	.	.	.	.	.
O=C(O)C1C(c2ccccc2)C(C(=O)N2CCOCC2)C1c1ccccc1 (configuration not stated)	-6	26	-6	2	-15	.	.	.	.	.
Nn1cnnc1N/N=C/c1ccc(F)cc1	6	14	14	-4	3	.	.	.	.	.
C(#CC1CCCC1)c1ccc2c(c1)COc1c3ccccc3nn1-2	2	5	44	.	26	.	.	.	.	.
Cc1ccccc1NCc1nc2ccccc2n1C	86*	2	85*	10	78*	83*	84*	98*	93*	56*
CSc1ccc(/C=N/NC(=O)CNc2ccc3ccccc3c2)cc1	0	-259	-1	8	-5	.	.	.	.	.
Cc1ccccc1-c1noc(-c2ccccc2F)n1	96*	19	84*	-1	90*	78*	78*	94*	81*	61*
Cc1ccsc1/C=C1\Oc2cc(OCC(=O)c3ccccc3)ccc2C1=O	49	-186	60*	5	41	-24	-24	-7	26	-4
Cc1nn(Cc2ccccc2Cl)c(Cl)c1/C=C/C(=O)OCC(=O)NC1CCS(=O)(=O)C1 (configuration not stated)	7	7	-11	-5	-15	.	.	.	.	.
Cc1csc(NC(=O)c2ccc(C(=O)Nc3nc(C)cs3)cc2)n1	14	.	25	0	17	.	.	.	.	.
C/C(=N/NC(=O)c1cc2ccccc2cc1O)C1C(=O)c2ccccc2C1=O	63*	27	94*	-2	96*	95*	99*	97*	81*	46
SMILES	SENP7 inh	SENP8 block-1	SENP6 block	HSP90 refold inh	SENP8 block-2	SENP8 confirm	SENP6 confirm	SENP7 confirm	Casp3 select	Luc interf
Cc1ccccc1COc1ccc2oc(C)c(C(=O)O)c2c1	-3	3	-7	0	2	.	.	.	.	.
Cc1ccc(Nc2nc(-c3cccnc3)cs2)cc1C	58*	4	74*	3	55*	10	68*	88*	36	13
Cc1ccc(/C(N)=N/OC(=O)Oc2ccccc2)cc1	4	21	-13	4	-3	.	.	.	.	.
COc1ccc(NC(=O)c2cc3ccccc3o2)cc1	33	12	64*	-3	35	44	35	71*	50*	9
O=C1/C(=C/Nc2cccc([N+](=O)[O-])c2)CCc2ccccc21	29	-126	19	5	61*	2	81*	92*	60*	24
N#C/C(=C\c1ccco1)C(=O)Nc1cccc2ncccc12	1	11	8	2	2	.	.	.	.	.
CC(=NOC(=O)C1CCCCC1)c1nccs1	.	9	.	.	.	.	.	.	.	.
CC(Nc1cccc2ccccc12)C(=O)N/N=C/c1ccccn1 (configuration not stated)	45	18	81*	3	85*	-9	5	-4	1	4
CCOC(=O)c1c(C)[nH]c(/C(C)=N/NC(=O)c2cccnc2)c1C	.	-11	.	.	.	.	.	.	.	.
COc1ccc(S(=O)(=O)N2CC=C(C(=O)NC3CCCC3)CC2)cc1	0	-3	8	-2	1	.	.	.	.	.
Cc1cccc(-c2nc(CS(=O)CC(=O)N3CCc4ccccc4C3)c(C)o2)c1 (configuration not stated)	-3	22	2	-2	-5	.	.	.	.	.

High-throughput results deposited in PubChem by several laboratories.
